Data taken from PubChem BioAssay (EPA / NIEHS).
Where “and” joins values, the source holds several entries; their conditions need not be identical. Identical values can stand only once. Records with an inconclusive call do not appear. The source holds several records for some structures; these can differ, active in one and inactive in another. Calls of active or inactive are those of the source. The calls were made as follows, unless noted: active = hit-call score of the fitted dose curve at least 0.9, where 1 is the maximum; inconclusive = response in the unintended direction; inactive = score below 0.9.

Key:
[1] = target: Cellular tumor antigen p53 (Homo sapiens) (UniProt P04637); assay: TOX21_p53_BLA_p4_ratio: Tox21 HCT-116 p53 Agonism Beta-lactamase Assay, Ratio, Phase 4 (AID 2283601)
Cellular tumor antigen p53 (Homo sapiens), sequence (P04637 whole entry, looked up): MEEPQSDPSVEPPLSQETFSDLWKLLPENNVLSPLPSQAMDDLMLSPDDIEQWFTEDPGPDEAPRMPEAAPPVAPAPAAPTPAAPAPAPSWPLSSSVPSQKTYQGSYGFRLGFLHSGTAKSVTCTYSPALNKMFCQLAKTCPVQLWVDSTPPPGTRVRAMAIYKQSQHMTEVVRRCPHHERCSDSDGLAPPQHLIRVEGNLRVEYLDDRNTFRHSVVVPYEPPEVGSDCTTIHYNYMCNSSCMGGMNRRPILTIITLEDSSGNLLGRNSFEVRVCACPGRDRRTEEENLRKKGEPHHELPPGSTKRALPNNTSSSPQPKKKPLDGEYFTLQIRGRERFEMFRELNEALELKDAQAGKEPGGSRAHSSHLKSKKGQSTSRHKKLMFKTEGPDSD
Summary of the method: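 HCT-116 p53 beta-lactamase reporter cells (4000/well) preincubated 5 h, then compound (217-fold dilution of DMSO stock) for 16 h at 37C. CCF4-AM substrate added 2 h at room temperature; 460/530 nm emission ratio fitted upward versus DMSO.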

[2] = system: Thyroperoxidase (TPO), gene 54314; assay: CCTE_Simmons_AUR_rTPO: CCTE's Amplex UltraRed Assay for Thyroperoxidase (TPO) Inhibition, Simmons Lab (AID 2283662);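 as to AC50: potency for loss of signal meaning inhibition of peroxidase activity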
Summary of the method: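 Cell-free peroxidase activity assay using rat thyroid gland microsomes with excess H2O2 (300 uM) and 25 uM Amplex UltraRed. Compounds tested from 5 nM to 87.5 uM; fluorescence measured after 30 min at 37C, analysed relative to DMSO baseline.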

[3] = CCTE_Simmons_CellTiterGLO_HEK293T: Viability Assessment in CCTE's Assays for Thyroperoxidase (TPO) Inhibition, Simmons Lab (AID 2283665);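 as to AC50: cells exposed to compound for 24 h before readout; actives reduce ATP signal below DMSO vehicle meaning cytotoxicity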
Summary of the method: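 Luminescent ATP readout (CellTiter-Glo, 20 min at room temperature) after 24 hr exposure of HEK293T cells to 5 nM–87.5 uM final compound; signal loss relative to DMSO vehicle indicated cytotoxicity; dichlone titrated as positive control.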

[4] = CEETOX_H295R_MTT_cell_viability: Viability Assessment in the CeeTox HT-H295R MTT Assay (AID 2283718; active = hit-call score of the fitted dose curve at least 0.9, where 1 is the maximum; inactive = score below 0.9;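 as to AC50: curve fitted both ways so AC50 may mark viability loss or gain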)
Summary of the method: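 Human H295R adrenal cells, prestimulated 48 h with 10 uM forskolin, were exposed 48 h to chemicals in 0.1% DMSO. Viability was measured in the same wells by MTT (0.5 mg/ml, 4 h, 37 C), absorbance 570/650 nm, as percent of controls.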

[5] = ACEA_AR_agonist_AUC_viability: ACEA Biosciences xCELLigence Real-Time Cell Analysis on Androgen Receptor Agonism for Viability (AID 2283775);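 as to AC50: viability read 80 hours after compound addition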
Summary of the method: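 Viability endpoint from xCELLigence impedance in 22Rv1 prostate cells at 80 h. Eight-point series, 100 uM maximum final.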

[6] = ACEA_AR_antagonist_AUC_viability: ACEA Biosciences xCELLigence Real-Time Cell Analysis on Androgen Receptor Antagonism for Viability (AID 2283776);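 also: 22Rv1 human prostate cancer cells growing on impedance electrode plates; area under impedance growth curve at 80 h after dosing as viability; hits lower the growth signal relative to DMSO meaning cytotoxicity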
Summary of the method: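 22Rv1 prostate cells, continuous dosing up to 100 uM final (0.5% DMSO max), duplicate plates. Growth measured by impedance; AUC at 80 h, loss of signal vs DMSO.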

[7] = ACEA_ER_AUC_viability: ACEA Biosciences xCELLigence Real-Time Cell Analysis on Estrogen Receptor Agonism for Viability (AID 2283782);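 also: hit means loss of impedance signal meaning reduced cell growth or viability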
Summary of the method: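 Read-out: real-time electrical impedance (RT-CES) area under curve, loss of signal taken as reduced viability, normalized to DMSO baseline. T-47D cells, charcoal-stripped serum medium, compounds up to 100 uM final, continuous exposure, 80 h.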

[8] = system: chicken Androgen Receptor (AR), gene 422165; assay: ATG_chAR_XSP1: Attagene TRANS-FACTORIAL Multi-Species (XSP1) HepG2 Assay for chicken Androgen Receptor (AR) (AID 2283768)
Summary of the method: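 Reporter mRNA read by RT-PCR with fluorescent labelling and capillary electrophoresis 24 h after chemical dosing of transiently transfected HepG2 cells. Chicken AR-Gal4 chimera, partially stimulated with 3 nM 6-alpha-fluorotestosterone; activity fitted upward relative to DMSO.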

[9] = system: frog Androgen Receptor (AR), gene 399456; assay: ATG_frAR_XSP1: Attagene TRANS-FACTORIAL Multi-Species (XSP1) HepG2 Assay for frog Androgen Receptor (AR) (AID 2283770)
[10] = target: zebrafish Estrogen Receptor (ESR1), esr1 (gene 259252) (UniProt P57717); assay: ATG_zfER1_XSP1: Attagene TRANS-FACTORIAL Multi-Species (XSP1) HepG2 Assay for zebrafish Estrogen Receptor (ESR1) (AID 2283772)
zebrafish Estrogen Receptor (ESR1), esr1 (gene 259252), sequence (P57717 whole entry, looked up, the tested form may be a part): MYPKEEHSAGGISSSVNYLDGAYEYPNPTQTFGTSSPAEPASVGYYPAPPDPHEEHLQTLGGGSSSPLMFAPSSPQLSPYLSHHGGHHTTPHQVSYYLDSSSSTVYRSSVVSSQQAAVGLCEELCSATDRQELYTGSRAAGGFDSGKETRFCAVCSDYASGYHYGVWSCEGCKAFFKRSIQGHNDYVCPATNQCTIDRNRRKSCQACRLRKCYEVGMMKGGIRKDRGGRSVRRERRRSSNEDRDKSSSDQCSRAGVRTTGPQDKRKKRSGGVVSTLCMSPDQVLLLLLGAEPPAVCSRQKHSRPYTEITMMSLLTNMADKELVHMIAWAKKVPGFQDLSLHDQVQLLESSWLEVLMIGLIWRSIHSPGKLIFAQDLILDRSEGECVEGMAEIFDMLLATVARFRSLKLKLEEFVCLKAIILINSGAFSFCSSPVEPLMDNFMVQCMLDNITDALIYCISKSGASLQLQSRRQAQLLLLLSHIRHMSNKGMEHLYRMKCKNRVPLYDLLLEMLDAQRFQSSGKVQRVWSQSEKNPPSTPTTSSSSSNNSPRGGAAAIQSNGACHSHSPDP
Summary of the method: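 Reporter mRNA induction, gauged via RT-PCR/capillary electrophoresis fluorescence relative to DMSO controls, in HepG2 cells transiently carrying GAL4-UAS reporter units; 24 h dosing.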

[11] = system: zebrafish Estrogen Receptor (ESR2B), gene 317733; assay: ATG_zfER2b_XSP1: Attagene TRANS-FACTORIAL Multi-Species (XSP1) HepG2 Assay for zebrafish Estrogen Receptor (ESR2B) (AID 2283773)
Summary of the method: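 Multiplexed TRANS format in transfected HepG2 liver cells, chimeric NR-Gal4 from zebrafish ESR2B. 24 h dosing; medium contains 3 nM 6-alpha-fluorotestosterone. mRNA induction by RT-PCR/CE, positive direction vs DMSO.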

[12] = system: frog Estrogen Receptor (ESR2), gene 100174814; assay: ATG_frER2_XSP1: Attagene TRANS-FACTORIAL Multi-Species (XSP1) HepG2 Assay for frog Estrogen Receptor (ESR2) (AID 2283774)
Summary of the method: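 HepG2, transient MRTU transfection (GAL4-UAS reporters, exogenous NR-Gal4 chimeras); 24 h compound exposure; 3 nM 6α-fluorotestosterone co-added; total RNA → RT-PCR → 6-FAM primer extension → HpaI → CE. Positive direction vs DMSO.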

[13] = system: frog Estrogen Receptor (ESR1), gene 398734; assay: ATG_frER1_XSP1: Attagene TRANS-FACTORIAL Multi-Species (XSP1) HepG2 Assay for frog Estrogen Receptor (ESR1) (AID 2283777)
Summary of the method: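 Transient MRTU transfection, HepG2 (human liver); 24 h dosing, 3 nM 6α-fluorotestosterone co-added; RNA → RT-PCR → 6-FAM labeling → CE; upward activity vs DMSO.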

[14] = system: zebrafish Estrogen Receptor (ESR2A), gene 317734; assay: ATG_zfER2a_XSP1: Attagene TRANS-FACTORIAL Multi-Species (XSP1) HepG2 Assay for zebrafish Estrogen Receptor (ESR2A) (AID 2283778)
Summary of the method: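 Transient transfection of HepG2 (human liver) with MRTU constructs; chemical dosing for 24 h; medium contained 3 nM 6-alpha-fluorotestosterone to partly stimulate AR. RT-PCR/CE fluorescence of reporter transcripts; positive direction vs DMSO.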

[15] = target: chicken Estrogen Receptor (ESR1), ESR1 (gene 396099) (UniProt P06212); assay: ATG_chERa_XSP1: Attagene TRANS-FACTORIAL Multi-Species (XSP1) HepG2 Assay for chicken Estrogen Receptor (ESR1) (AID 2283779)
chicken Estrogen Receptor (ESR1), ESR1 (gene 396099), sequence (P06212 whole entry, looked up, the tested form may be a part): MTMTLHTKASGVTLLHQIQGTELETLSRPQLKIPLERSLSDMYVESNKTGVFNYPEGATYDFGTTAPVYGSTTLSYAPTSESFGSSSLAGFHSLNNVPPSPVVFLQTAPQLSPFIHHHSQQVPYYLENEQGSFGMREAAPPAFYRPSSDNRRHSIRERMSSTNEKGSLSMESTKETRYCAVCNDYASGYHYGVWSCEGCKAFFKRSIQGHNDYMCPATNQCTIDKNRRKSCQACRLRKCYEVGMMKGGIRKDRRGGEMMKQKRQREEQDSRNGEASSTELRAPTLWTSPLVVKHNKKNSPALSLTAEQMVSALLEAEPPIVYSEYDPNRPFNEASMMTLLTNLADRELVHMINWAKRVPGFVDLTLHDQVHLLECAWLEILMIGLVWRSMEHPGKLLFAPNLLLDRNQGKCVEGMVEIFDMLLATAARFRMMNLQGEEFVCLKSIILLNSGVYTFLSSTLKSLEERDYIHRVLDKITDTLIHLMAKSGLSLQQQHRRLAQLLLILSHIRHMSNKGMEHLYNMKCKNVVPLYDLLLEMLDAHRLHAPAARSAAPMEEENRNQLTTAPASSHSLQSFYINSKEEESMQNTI
Summary of the method: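 Read-out: fluorescent reporter mRNA fragments resolved by capillary electrophoresis after RT-PCR and HpaI digestion. Transfected HepG2 cells carried chimeric NR-Gal4 constructs, were dosed 24 h with 3 nM 6-alpha-fluorotestosterone added, and activity was fitted upward relative to DMSO.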

[16] = target: Estrogen receptor (Homo sapiens) (UniProt P03372); assay: ATG_hERa_XSP1: Attagene TRANS-FACTORIAL Multi-Species (XSP1) HepG2 Assay for human Estrogen Receptor (ESR1) (AID 2283780)
Estrogen receptor (Homo sapiens), sequence (P03372 whole entry, looked up, the tested form may be a part): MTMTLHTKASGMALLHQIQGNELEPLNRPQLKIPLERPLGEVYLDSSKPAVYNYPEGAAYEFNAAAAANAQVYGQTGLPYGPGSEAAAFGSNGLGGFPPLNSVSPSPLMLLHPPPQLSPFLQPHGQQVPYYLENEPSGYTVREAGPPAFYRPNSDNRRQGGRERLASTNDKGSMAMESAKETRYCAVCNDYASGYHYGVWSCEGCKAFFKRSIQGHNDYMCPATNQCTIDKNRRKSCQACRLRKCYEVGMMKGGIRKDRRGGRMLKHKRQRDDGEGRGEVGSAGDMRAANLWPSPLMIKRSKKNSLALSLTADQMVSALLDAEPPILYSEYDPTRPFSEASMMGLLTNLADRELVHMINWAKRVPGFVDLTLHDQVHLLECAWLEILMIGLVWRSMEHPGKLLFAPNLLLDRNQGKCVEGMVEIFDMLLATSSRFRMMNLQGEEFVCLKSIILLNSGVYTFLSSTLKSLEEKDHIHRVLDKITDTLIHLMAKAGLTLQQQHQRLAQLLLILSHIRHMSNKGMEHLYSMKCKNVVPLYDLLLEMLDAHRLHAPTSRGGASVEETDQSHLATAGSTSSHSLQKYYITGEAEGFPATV
Summary of the method: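 Reporter transcripts from multiplexed GAL4-UAS units driven by NR-Gal4 chimeras in transiently transfected HepG2 were measured by RT-PCR with capillary electrophoresis 24 h post-dose, with 3 nM 6-alpha-fluorotestosterone present; gain-of-signal relative to DMSO.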

[17] = system: turtle Estrogen Receptor (ESR1), gene 101933533; assay: ATG_trERa_XSP1: Attagene TRANS-FACTORIAL Multi-Species (XSP1) HepG2 Assay for turtle Estrogen Receptor (ESR1) (AID 2283781)
Summary of the method: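 Transfect HepG2 with reporter units → dose chemical 24 h (medium has 3 nM 6-alpha-fluorotestosterone) → isolate RNA, RT-PCR → FAM primer extension, HpaI digest → capillary electrophoresis; gain of signal vs DMSO.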

## CN(C)c1ccc(C(=N)c2ccc(N(C)C)cc2)cc1
[1]
  AC50: 936 nM (active) and 1.49 µM (active)
[2]
  AC50: 31.6 µM (active)
[3]
  outcome: inactive
[4]
  AC50: 0.0018 µM (active)
[5]
  AC50: 3.18 µM (active)
[6]
  AC50: 3.19 µM (active)
[7]
  AC50: 32.3 µM (active)

## CCCCCCCCO[C@@H]1O[C@H](CO)[C@@H](O)[C@H](O)[C@H]1O
[1]
  outcome: inactive
[5]
  outcome: inactive
[6]
  outcome: inactive
[7]
  outcome: inactive

## CCO[Si](C)(OCC)OCC
[1]
  outcome: inactive
[5]
  outcome: inactive
[6]
  outcome: inactive
[7]
  outcome: inactive

## O=C(c1ccc(O)cc1)c1ccc(O)cc1O
[1]
  AC50: 72.9 µM (active)
  outcome: inactive
[8]
  AC50: 1.56 µM (active)
[9]
  AC50: 2.78 µM (active)
[10]
  AC50: 1.76 µM (active)
[11]
  AC50: 1.23 µM (active)
[12]
  AC50: 0.729 µM (active)
[13]
  AC50: 0.664 µM (active)
[14]
  AC50: 0.426 µM (active)
[15]
  AC50: 1.28 µM (active)
[16]
  AC50: 1.27 µM (active)
[17]
  AC50: 0.879 µM (active)

## C#CC1(O)CC[C@H]2[C@@H]3CCC4=CCCC[C@@H]4[C@H]3CC[C@@]21C (stereo partly drawn)
[1]
  AC50: 84.8 µM (active)
[4]
  outcome: inactive

## CC(=O)OC(C)C
[1]
  outcome: inactive
[5]
  outcome: inactive
[6]
  outcome: inactive

## CCCCCCCCCCCCCOP(=O)(O)O
[1]
  outcome: inactive
[2]
  outcome: inactive
[3]
  AC50: 79.1 µM (active)
[4]
  outcome: inactive
[5]
  outcome: inactive
[6]
  outcome: inactive
[7]
  AC50: 48.7 µM (active)

## Cn1c([N+](=O)[O-])cnc1COC(N)=O
[1]
  outcome: inactive
[6]
  outcome: inactive
[7]
  outcome: inactive

## Cc1ccc(C(C)(C)C)cc1
[1]
  outcome: inactive
[5]
  outcome: inactive
[7]
  outcome: inactive

## Cc1ccc(N/N=c2\c(=O)cc/c(=N/Nc3ccc(S(=O)(=O)O)cc3)c2=O)c(C)c1
[1]
  outcome: inactive
[2]
  AC50: 28.9 µM (active)
[3]
  AC50: 76.6 µM (active)
[6]
  AC50: 8.3 µM (active)
[7]
  outcome: inactive

## Cc1cc(C)c(C(=O)O)c(C)c1
[1]
  outcome: inactive
[5]
  outcome: inactive
[6]
  outcome: inactive
[7]
  outcome: inactive

## OC1OCCOC1O (stereo not drawn)
[1]
  outcome: inactive

## C=C1C2CCC(C2)C1(C)C (stereo not drawn)
[1]
  outcome: inactive
[5]
  outcome: inactive
[7]
  outcome: inactive

## O=S(=O)(O)c1ccccc1C=Cc1ccc(-c2ccc(C=Cc3ccccc3S(=O)(=O)O)cc2)cc1
[1]
  AC50: 11.4 µM (active)
[2]
  AC50: 44.4 µM (active)
[3]
  outcome: inactive
[6]
  outcome: inactive
[7]
  outcome: inactive

## OC1CCCCCCCCCCC1
[1]
  outcome: inactive
[5]
  outcome: inactive
[6]
  outcome: inactive
[7]
  outcome: inactive

## CC(=O)[C@H]1[C@H](C#N)C[C@H]2[C@@H]3CC=C4C[C@@H](O)CC[C@]4(C)[C@H]3CC[C@@]21C
[1]
  outcome: inactive
[6]
  outcome: inactive
[7]
  outcome: inactive

## CCCCCc1ccc(Cl)cc1
[1]
  outcome: inactive
[6]
  outcome: inactive
[7]
  outcome: inactive
